Mtb bLac sens = beta-lactam sensitization of Mtb H37Rv; M. tuberculosis H37Rv growth with meropenem, percent inhibition; inhibition, % at 25 µM; 0.27% of 330,000 active; AID 434955; call rule not given here;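 note: growth measured after seven days incubation then overnight dye step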
PriA SSB inh = blocks PriA binding to SSB C-terminal tail | 0.6% of 430,000 active | AlphaScreen SSBct-PriA binding, biotinylated peptide | inhibition, % at 33 µM; in the data active = inhibition mostly above about 37%, no sharp cut-off; inactive = mostly below about 20%
FBA Mtb inh = Mtb fructose-bisphosphate aldolase inhibition; purified M. tuberculosis FBA, fluorescence read-out; inhibition, % at 1 µM; 2.3% of 360,000 active; AID 588726; in the data active = inhibition above about 27%
Mtb UGM inh = blocks M. tuberculosis UGM enzyme. purified UGM, fluorescence polarization probe displacement. inhibition, % at 10 µM. 0.06% of 320,000 active. AID 504406; in the data active = inhibition above about 10%, passing the limit was not always enough
Rv3671c protease = inhibitors of M. tuberculosis serine protease Rv3671c. 0.048% of 320,000 active. AID 2606. inhibition, % at 5.96 µM. P9WHR9; in the data active = inhibition above about 38%;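 note: extracellular domain of Rv3671c used as enzyme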
Target sequence (P9WHR9 whole entry, looked up, the tested form may be a part): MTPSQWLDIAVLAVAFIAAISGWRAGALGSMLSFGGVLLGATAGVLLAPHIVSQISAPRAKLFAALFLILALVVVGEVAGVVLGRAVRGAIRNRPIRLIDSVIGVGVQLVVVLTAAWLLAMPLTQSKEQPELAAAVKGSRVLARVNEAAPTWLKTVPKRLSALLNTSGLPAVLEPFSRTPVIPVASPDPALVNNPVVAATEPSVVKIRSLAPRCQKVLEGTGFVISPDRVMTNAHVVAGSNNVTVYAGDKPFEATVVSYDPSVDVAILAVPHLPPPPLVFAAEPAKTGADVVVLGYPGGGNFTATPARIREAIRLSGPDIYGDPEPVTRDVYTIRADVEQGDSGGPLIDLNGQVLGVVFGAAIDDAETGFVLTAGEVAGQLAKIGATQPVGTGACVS
GDH-TPI counter = GDH-TPI coupled enzyme inhibition counter-screen; GDH-TPI coupled enzyme counterscreen, NADH absorbance; inhibition, % at 4.8 µM; 1.2% of 360,000 active; in the data active = inhibition above about 30%
Of the large screens only hits and unclear results are named; the others gave an inactive call. A selection: hits, their analogues and other compounds. The true share with any hit is near 3.2%.

COc1ccc(S(=O)(=O)c2c(N)n(Cc3ccco3)c3nc4ccccc4nc23)cc1	FBA Mtb inh 51
CCCCCc1cc(=O)oc2c(C(CCN3CCCC(C)C3)c3ccc4c(c3)OCO4)c(OC)cc(OC)c12 (centres undefined)	none
O=C(Nc1ccc2c(c1)OCO2)NC1CC(=O)N(c2ccccc2)C1 (centres undefined)	none (no result: Mtb bLac sens, FBA Mtb inh, Mtb UGM inh, Rv3671c protease, GDH-TPI counter)
Cc1cc(Nc2ccc(NC(=O)Cc3c[nH]c4ccccc34)cc2)nc(N2CCCC2)n1	PriA SSB inh 45 (no result: Mtb bLac sens, FBA Mtb inh, Mtb UGM inh, Rv3671c protease, GDH-TPI counter)
NC(=O)C1Cc2ccccc2N1C(=O)c1ccccc1S(=O)(=O)C(F)F (centres undefined)	none (no result: Mtb bLac sens, FBA Mtb inh, Mtb UGM inh, Rv3671c protease, GDH-TPI counter)
Fc1ccc(-c2noc(-c3cn[nH]c3-c3ccccc3)n2)cc1	none (no result: Mtb bLac sens, FBA Mtb inh, Mtb UGM inh, Rv3671c protease, GDH-TPI counter)
Nc1[nH]n(-c2ccccc2)c(=O)c1N=Nc1cccc2ccccc12	none (no result: Mtb bLac sens, FBA Mtb inh, Mtb UGM inh, Rv3671c protease, GDH-TPI counter)
CN(C)/C=C1\N=C(c2cccs2)OC1=O	GDH-TPI counter 48.6
COC(=O)c1cc(OC)c(OC)cc1NC(=O)/C=C/c1ccco1	none (no result: Mtb bLac sens, FBA Mtb inh, Mtb UGM inh, Rv3671c protease, GDH-TPI counter)
COc1ccc(C(=O)NCCc2c[nH]c3ccccc23)nn1	none (no result: Mtb bLac sens, FBA Mtb inh, Mtb UGM inh, Rv3671c protease, GDH-TPI counter)
N#Cc1nc(-c2ccc(F)cc2)oc1N1CCCCCC1	PriA SSB inh 112.2 (no result: Mtb bLac sens, FBA Mtb inh, Mtb UGM inh, Rv3671c protease, GDH-TPI counter)
CNc1nc(Nc2ccccc2)nc(OCC(F)(F)F)n1	none
CCOC(=O)c1cc(-c2ccc([N+](=O)[O-])cc2)nc2c1c(=O)[nH]c(=O)n2Cc1ccccc1	none
O=C(COC(=O)c1ccc(O)cc1O)Nc1nnc(-c2ccccc2)o1	PriA SSB inh 57
Cc1cc2ccccc2c(=O)[nH]1	none
O=c1ccc(-c2cccs2)nn1CCNS(=O)(=O)Cc1ccccc1	none (no result: Mtb bLac sens, FBA Mtb inh, Mtb UGM inh, Rv3671c protease, GDH-TPI counter)
Cc1ccc(C)c(NC(=O)CSc2n[nH]c(-c3ccccn3)n2)c1	PriA SSB inh 80
CC(C)(C)c1ccc(-c2ncccc2O)cc1	FBA Mtb inh 170
O=[N+]([O-])c1cc(F)c(N2CCc3ccccc3C2)cc1N1CCN(S(=O)(=O)c2ccccc2)CC1	none (no result: Mtb bLac sens, FBA Mtb inh, Mtb UGM inh, Rv3671c protease, GDH-TPI counter)
COc1ccc(/C=C/C(=O)Nc2ccc3nc4n(c(=O)c3c2)CCCC4)cc1	none
CCOc1ccc(C(=O)NC(=S)Nc2cccnc2)cc1	Mtb UGM inh 12.1
CN(C)/N=C/c1ccc(P(c2ccc(/C=N/N(C)C)o2)c2ccc(/C=N/N(C)C)o2)o1	GDH-TPI counter 65 (no result: PriA SSB inh)
CN(O)/C=c1/ccc2c(n1)C(=O)C=CC=2	none (no result: PriA SSB inh)
COc1ccc(Cl)cc1NC(=O)C(=O)NCC1CCN(Cc2cccs2)CC1	none (no result: Mtb bLac sens, FBA Mtb inh, Mtb UGM inh, Rv3671c protease, GDH-TPI counter)
COC(=O)c1cc2c(s1)-c1ccccc1OC2	FBA Mtb inh active
O=c1[nH]c(=S)n(Cc2ccc(F)cc2)c(O)c1C=NCCCn1ccnc1	GDH-TPI counter 31
Cc1ccc(-c2nc(C#N)c(N3CCCC3)o2)cc1	none (no result: Mtb bLac sens, FBA Mtb inh, Mtb UGM inh, Rv3671c protease, GDH-TPI counter)
BrC(/C=N/N1CCN(Cc2ccccc2)CC1)=C/c1ccccc1	GDH-TPI counter 31.0
N#Cc1nc(-c2ccc(Cl)cc2)oc1NCc1ccco1	FBA Mtb inh 175
COC(=O)N1CCC(CNC(=O)c2cc3cccc(OC)c3o2)CC1	none (no result: Mtb bLac sens, FBA Mtb inh, Mtb UGM inh, Rv3671c protease, GDH-TPI counter)
CCc1ccc(-c2cc(C)no2)cc1S(=O)(=O)Nc1ccccn1	none
N#C/C(=C/c1ccc(-c2cccc(Cl)c2Cl)o1)C(=O)N1CCCCC1	none (no result: Mtb bLac sens, FBA Mtb inh, Mtb UGM inh, Rv3671c protease, GDH-TPI counter)
COc1ccc(C2CC(c3ccccc3)=NN2c2ccc(C(N)=O)cc2)cc1 (centres undefined)	FBA Mtb inh active
CCN(CC)c1ccc2cc(S(=O)(=O)c3ccc(C)cc3)c(=O)oc2c1	Mtb UGM inh 30
O=C(CSc1n[nH]c(-c2ccccn2)n1)NC1CC2CCC1C2 (centres undefined)	PriA SSB inh 99 (no result: Mtb bLac sens, FBA Mtb inh, Mtb UGM inh, Rv3671c protease, GDH-TPI counter)
CCOC(=O)c1ccc2c(c1)sc(=NC(=O)c1cccc(S(=O)(=O)CC)c1)n2CC	none (no result: Mtb bLac sens, FBA Mtb inh, Mtb UGM inh, Rv3671c protease, GDH-TPI counter)
